Some of the results follow. The hit rate among all sequences tested is not known here.
Target: furin, P09958
Assay: furin cleavage Z-score vs untreated control; higher = more cleavage, active = 3.5 or more, inactive = 1 or less, 8 variable residues between constant flanks
Summary of the method: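 To give the cleavage Z-score, log read counts were set against furin-free reactions, lowess-adjusted and scaled by median absolute deviation. These counts came from PCR adapter-tagged, sequenced DNA released when purified furin cut 8-mer peptides fused to a cDNA oligonucleotide and held on magnetic beads by their N-terminus. Digests were 0.01 ml, 1:10 enzyme:substrate, in 50 mM HEPES pH 7.5 with CaCl2 and NaCl, for 7.5, 15 or 30 min.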

Chain of furin, P09958 (P09958 whole entry): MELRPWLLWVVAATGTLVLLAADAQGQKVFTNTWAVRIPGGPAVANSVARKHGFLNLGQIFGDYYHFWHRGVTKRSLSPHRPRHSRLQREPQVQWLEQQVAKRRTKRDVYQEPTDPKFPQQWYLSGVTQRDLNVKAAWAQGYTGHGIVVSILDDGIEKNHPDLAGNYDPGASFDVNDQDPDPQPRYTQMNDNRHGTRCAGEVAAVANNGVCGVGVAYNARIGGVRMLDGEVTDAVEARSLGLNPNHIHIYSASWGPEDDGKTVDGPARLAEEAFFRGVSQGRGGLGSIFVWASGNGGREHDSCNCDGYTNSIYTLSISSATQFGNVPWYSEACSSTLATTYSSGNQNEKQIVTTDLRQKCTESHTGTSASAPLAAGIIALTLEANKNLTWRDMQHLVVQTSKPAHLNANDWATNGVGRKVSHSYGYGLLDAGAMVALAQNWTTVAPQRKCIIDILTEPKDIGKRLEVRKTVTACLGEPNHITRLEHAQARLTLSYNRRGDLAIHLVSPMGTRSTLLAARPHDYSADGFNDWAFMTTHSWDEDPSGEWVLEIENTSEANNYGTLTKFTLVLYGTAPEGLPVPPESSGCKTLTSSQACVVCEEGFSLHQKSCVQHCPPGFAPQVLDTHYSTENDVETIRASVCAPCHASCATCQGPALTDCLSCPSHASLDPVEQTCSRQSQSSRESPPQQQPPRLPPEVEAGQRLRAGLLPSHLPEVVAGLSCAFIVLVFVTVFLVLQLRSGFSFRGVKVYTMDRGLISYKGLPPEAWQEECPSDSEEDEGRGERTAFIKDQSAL

Sequence | furin cleavage Z-score (7.5 min) | furin cleavage Z-score (15 min) | furin cleavage Z-score (30 min)
CAVAGALVAFAGNASASA [HC1090] | 1.08 | -1.61 (inactive) | -0.599 (inactive)
CARLTRSNSKAGNASASA [FS-1750] | -0.152 (inactive) | 1.68 | -1.49 (inactive)
CARLKRFSMVAGNASASA [FS-2705] | 1.5 | 0.596 (inactive) | 2.46
CARLKRSPDKAGNASASA [FS-2277] | 9.81 (active) | 12.1 (active) | 8.68 (active)
CARSGRVVGSAGNASASA [FS-3235] | -1.67 (inactive) | 0.0813 (inactive) | 0.573 (inactive)
CARSKRDGSEAGNASASA [FS-1868] | 3.53 (active) | 5.29 (active) | 5.43 (active)
CALATRSFGSAGNASASA [HC1334] | -0.496 (inactive) | 0.424 (inactive) | -0.551 (inactive)
CARAGRDVGSAGNASASA [FS-1989] | 2.62 | 3.76 (active) | 2.8
CARSKKIFGSAGNASASA [FS-2405] | -1.12 (inactive) | -0.175 (inactive) | 0.546 (inactive)
CARSKRRKYSAGNASASA [FS-2380] | 0.793 (inactive) | -0.279 (inactive) | 0.723 (inactive)
CARSYRGISSAGNASASA [FS-2093] | 1.39 | -0.63 (inactive) | 0.639 (inactive)
CAHIDLLVGSAGNASASA [HC291] | -0.513 (inactive) | -1.31 (inactive) | -1.06 (inactive)
CARSKRDVGSAGNASASA [FS-2379] | 11.6 (active) | 11.3 (active) | 8.54 (active)
CARSKRDISSAGNASASA [FS-3083] | 9.51 (active) | 11.2 (active) | 9.07 (active)
CASTPCSAFLAGNASASA [HC2547] | -0.397 (inactive) | -0.0879 (inactive) | 0.628 (inactive)
CAQKLPINALAGNASASA [HC1380] | 0.17 (inactive) | -0.107 (inactive) | -0.819 (inactive)
CAGDFHYVTGAGNASASA [HC1209] | -0.771 (inactive) | -0.551 (inactive) | -1.55 (inactive)
CATTPPSGSWAGNASASA [HC60] | -1.04 (inactive) | -0.299 (inactive) | -0.554 (inactive)
CASYANGSGPAGNASASA [HC397] | 0.376 (inactive) | -1.07 (inactive) | 0.0876 (inactive)
CADKEVVTSTAGNASASA [HC2294] | -0.414 (inactive) | -0.137 (inactive) | -0.18 (inactive)
CAAEVRSKRRAGNASASA [FS-3] | 4.87 (active) | 4.38 (active) | 5.1 (active)
CAGENCGYRRAGNASASA [HC1506] | -0.528 (inactive) | -0.187 (inactive) | -0.341 (inactive)
CAIRSALKRPAGNASASA [FS-444] | 0.37 (inactive) | -0.823 (inactive) | -0.407 (inactive)
CAALKRSKRRAGNASASA [FS-1445] | 11.5 (active) | 10.6 (active) | 8.09 (active)
CAIRQVGDFHAGNASASA [HC1207] | -0.371 (inactive) | -0.615 (inactive) | -1.78 (inactive)
CAIRSRVLREAGNASASA [FS-804] | 12.6 (active) | 10.5 (active) | 8.33 (active)
CAAERRSVIRAGNASASA [FS-1666] | -0.389 (inactive) | -2.19 (inactive) | -0.341 (inactive)
CAALKRPVEQAGNASASA [FS-2858] | -1.15 (inactive) | -0.538 (inactive) | -0.285 (inactive)
CAPLRRSKRRAGNASASA [FS-1148] | 9.4 (active) | 9.64 (active) | 8.71 (active)

Source: the supplement of paper PMC3545927
